This is part of a sample that, as a whole, favours compounds with a hit. Of some 83,000 tested, about 20% had one in any assay.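 For each line, cells grew in 96-well plates with the test compound present at a single concentration for 48 hours.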 A number with no mark means an inactive call. Calls of active or inactive are those of the source. How the source made its calls: active means growth percent below 10; inactive means the rest.
Legend:
Test in all cases: NCI-60 one-dose screen, 48 h (100 = growth as untreated, 0 = no growth, -100 = all killed)
Conditions in all cases: 10 µM unless noted
DU-145 prostate = tested on: DU-145 prostate
K-562 leukemia = tested on: K-562 leukemia
MALME-3M melanoma = tested on: MALME-3M melanoma
MDA-MB-231 breast = tested on: MDA-MB-231 breast
RXF 393 renal = tested on: RXF 393 renal
SF-268 CNS = tested on: SF-268 CNS
SF-295 CNS = tested on: SF-295 CNS
SF-539 CNS = tested on: SF-539 CNS
UACC-257 melanoma = tested on: UACC-257 melanoma
M14 melanoma = tested on: M14 melanoma

Structure (SMILES) | growth (DU-145 prostate) | growth (K-562 leukemia) | growth (MALME-3M melanoma) | growth (MDA-MB-231 breast) | growth (RXF 393 renal) | growth (SF-268 CNS) | growth (SF-295 CNS) | growth (SF-539 CNS) | growth (UACC-257 melanoma) | growth (M14 melanoma)
N#Cc1c(N2CCOCC2)nc(=S)[nH]c1-c1ccccc1 | 87.6% | 93.4% | -3.74% (active) | 73.1% | 70.8% | 87.3% | 54.5% | 91.3% | 91.8% | 80.2%
CCOC(=O)c1c(-c2ccccc2)n2c(=O)cc(C)c3c(O)c(O)cc1c32 | 76.9% | 53.4% | 64.7% | 76.3% | 76.3% | 52.2% | 59.9% | 75.7% | 69.7% | 66.2%
COC(=O)c1c2c(c(C)[n+]([O-])c1C)C(=O)C=CC2=O | -78.6% (active) | 10.5% | -87.8% (active) | 0.888% (active) | -76.2% (active) | -0.514% (active) | 19% | -98.2% (active) | -80.8% (active) | -82.8% (active)
CN1CCN(Cc2ccc(NC(=O)c3cncc(C#Cc4cncc5[nH]ncc45)c3)cc2C(F)(F)F)CC1 | 20.2% | -5.05% (active) | -65.7% (active) | -88.2% (active) | -4.93% (active) | 2.23% (active) | 29% | -56.8% (active) | 6.82% (active) | -57.6% (active)
Cc1ccc2nc(Cl)c(Cn3nnnc3SCc3ccccc3)cc2c1 | 101% | 87.9% | 114% | 88.2% | 99.9% | 93.9% | 88.1% | 94.4% | 105% | 89.3%
CCN(C(=O)N1CCN(c2cc3c(cc2F)c(=O)c(C(=O)O)cn3C2CC2)CC1)c1nc(-c2ccc(C)cc2)cs1 | 23.6% | 16% | 14.7% | 6.79% (active) | 21.8% | 21% | -3.48% (active) | 20.2% | 14.6% | 19.6%
O=C(Nc1cccc(NC(=O)C2CCCCC2)c1)c1ccccn1 | 103% | 85.2% | 91% | 104% | 125% | 95.7% | 97.9% | 98.1% | 108% | 91.7%
O=C1c2cccnc2C(=O)c2c1c(C(=O)OCCCN1CCCCC1)c1ccccn21 | -86.8% (active) | -28.5% (active) | -78.2% (active) | -8.94% (active) | -64.2% (active) | -15.3% (active) | -13.9% (active) | -9.46% (active) | -38.4% (active) | -83.5% (active)
N#C/C(=C\c1ccc(Br)cc1)c1cc2ccccc2[nH]1 | 104% | 86.4% | 99.3% | 79.5% | 115% | 102% | 95.6% | 93.3% | 100% | 101%
Cc1c2cnccc2c(C)c2c1c1cc(C3OCCCO3)ccc1n2C | 3.92% (active) | 3.75% (active) | -62.9% (active) | -26.1% (active) | -78.9% (active) | 1.29% (active) | 0.404% (active) | -55.1% (active) | -25.8% (active) | -79.8% (active)
O=C1NC(=C(Cl)Cl)/C(=N/S(=O)(=O)NCCc2c[nH]c3ccccc23)N1 | 92.3% | 55% | 70% | 44.8% | 81.9% | 21.4% | 98.7% | 25.1% | 73.9% | 83.8%
O=c1oc2c(cnc3ccccc32)cc1-c1cccs1 | 113% | 94.1% | 103% | 107% | 112% | 100% | 105% | 105% | 108% | 104%
CC1=CCC[C@@H]2C1(C)CC[C@H](C)[C@@]2(C)CC1=CC(=O)C(SC(C)(C)C)=CC1=O (stereo not given in full) | 77.6% | 57.8% | 82.3% | 78.3% | 74.5% | 85.3% | 85.1% | 89.9% | 90.3% | 88.9%
S=c1ssnc1-c1cccs1 | 123% | 73.3% | 66.3% | 88.8% | 116% | 97.9% | 78.3% | 106% | 107% | 94.2%
C=C(CO)[C@@H]1CC[C@]2(COC3CCCCO3)CC[C@]3(C)[C@H](CC[C@@H]4[C@@]5(C)C=C(C=O)C(=O)C(C)(C)[C@@H]5CC[C@]43C)[C@@H]12 (stereo not given in full) | -98% (active) | -60.7% (active) | -78.4% (active) | -58.4% (active) | -86.2% (active) | -83.2% (active) | -89.5% (active) | -90.1% (active) | -64.4% (active) | -65.5% (active)
Brc1ccc(-c2cnc3nonc3n2)cc1 | 87.7% | 38.7% | 53.9% | 69.1% | 74.5% | 87.1% | 91.4% | 94.8% | 66.9% | 80.1%
N#Cc1c(-c2ccccc2)cc(-c2ccccc2)n(CCCC(=O)NO)c1=O | 26.1% | 7.36% (active) | 11.1% | 35.1% | -1.83% (active) | 37.3% | 13.8% | 20.6% | 37.6% | 18.6%
N#Cc1c(-c2ccccc2)nc2c(c(-c3ccccc3)nn2-c2ccccc2)c1-c1ccc(N2CCOCC2)cc1 | 91.5% | -20% (active) | 104% | 97.3% | 95% | 104% | 107% | 93.7% | 101% | 92.3%
O=C1NC(=C(Cl)Cl)/C(=N/S(=O)(=O)N2CCCCC2)N1 | 101% | -51.6% (active) | -73.6% (active) | -6.69% (active) | -39.8% (active) | 28.3% | 110% | 11.8% | 39.3% | 37.9%
COC(=O)C1=C(C(=O)Nc2cccnc2)C2OC1(C(Cc1ccccc1)Oc1ccccc1)C1OC21 (stereo not given) | 72.8% | -48.4% (active) | -74.7% (active) | 59.8% | 59.1% | 86.5% | 100% | 72% | 79.1% | 11.7%
CCN1C(=O)N(CC)C2C1NN=c1s/c(=C3\C(=O)N(CCc4ccccc4)c4ccccc43)c(=O)n12 (stereo not given) | 5.49% (active) | 7.99% (active) | 33.3% | 2.5% (active) | -5.91% (active) | 47% | 9.5% (active) | -37.4% (active) | 53.2% | 13.6%

Reference: PubChem BioAssay (NCI)
